Assay [1] can be described thus: liver-stage malaria parasite growth inhibition, primary screen, cell-based, HepG2, luciferase luminescence, HepG2 viability (AID 624349; in the data active means parasite load remaining mostly below about 12%, no sharp cut-off; inactive means mostly above about 10%;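 further: 100% = mean of DMSO negative control wells on the same plate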). The following applies: P. berghei liver stage in HepG2, luciferase luminescence, concentration not given here; parasite load remaining: stronger effect = lower value; viability: measured here: HepG2 viability without parasites.
The target of assay [2] is 6-phosphogluconate dehydrogenase, decarboxylating (Homo sapiens) (UniProt P52209). Nature of the assay: 6PGD enzyme inhibitors, primary screen, biochemical, human, recombinant enzyme, NADPH absorbance (AID 1159550). The following applies: recombinant 6PGD, NADPH absorbance 341 nm; at 10 µM; stronger effect = higher value.
Assay [3] is described as follows: growth inhibition of DIPG glioma cells, dose response, cell-based, JHH-DIPG-1, MIPE4.0, CellTiter-Glo, qHTS (AID 1347062; cut-off not given, nearly all actives have AC50 up to about 27 µM). Conditions: JHH-DIPG-1 viability, CellTiter-Glo ATP luminescence. Background: In ATP-based viability assays light output follows the ATP content of the culture.
A short description of assay [4]: sensitizers of A549 cells to miR-34 induction, primary screen, imaging, A549 dox-inducible miR-34, nuclei and caspase counts (AID 1347080;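 active means compounds whose cell count with miR-34 switched on is under 0.7 times the count with it off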). The following applies: A549 miR-34 inducible, Hoechst nuclei count, 48 h.
Assay [5] in a line: survival rescue of mitochondrial mutant cells in low glucose, primary screen, MELAS cybrids, Rieske KO mouse fibroblasts, CellTiter-Glo (AID 1508586;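 active means mean z-score across replicates of 1.96 or higher in either the MELAS or the Rieske mutant cell line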;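 further: z relative to plate mean and SD of compound and empty wells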).
The target in assay [6] is NAD(+) hydrolase SARM1 (Homo sapiens) (UniProt Q6SZW1). Nature of the assay: SARM1 TIR NADase inhibitors, cell lysate, NAD-Glo luminescence (AID 1508614;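 active means compound whose remaining NAD level is above about 45 nM, limit read from the data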). The following applies: SAM-TIR HEK293T lysate NADase, at 1 µM, stronger effect = higher value.
Assay [7] addresses Mitogen-activated protein kinase 7 (Homo sapiens) (UniProt Q13164). Kind of assay: ERK5 transactivation activators in reporter cells, primary screen, cell-based, HTS (AID 1508626;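 active means luciferase signal above three times the same-plate solvent-only control wells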;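 further: luciferase driven by Gal4-ERK5 fusion binding five Gal4 sites before minimal TATA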). The following applies: HeLa Gal4-ERK5 transactivation, 18 h, at 5 µM, stronger effect = higher value.
A short description of assay [8]: polyglutamine-triggered caspase-3 activation inhibitors, cell-based (AID 1583). Conditions: polyglutamine-induced caspase-3 activation, cell assay; stronger effect = higher value;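 tested at 10 µM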.
The nature of assay [9]: suppressors of polyQ aggregation in yeast, 75Q-TubU reporter (AID 1593). Conditions: Yeast 75Q polyglutamine aggregation reporter.
Assay [10] can be described thus: rescue of polyQ-huntingtin neuronal dysfunction in worms, whole organism, C. elegans mechanosensory neurons, N-terminal huntingtin (AID 1599). Conditions: touch response, stronger effect = higher value.
Assay [11] in a line: inhibitors of mitochondrial cytochrome c release, biochemical, purified mitochondria (AID 1603).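 Further: mouse liver mitochondria challenged with calcium chloride; signal normalized to the plate average as 100%.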 Conditions: stronger effect = lower value.
Assay [12] is described as follows: inhibitors of polyQ protein aggregation (AID 1604). The following applies: polyglutamine-induced protein aggregation inhibition assay; stronger effect = higher value; tested at 2.5 µM.
Assay [13] in a line: enhancers of glutamate uptake in motor neurons, MN-1 cell line (AID 1612).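 Further: tested at 1 µM final; 0% = mean of DMSO vehicle wells on each plate; positive means more glutamate uptake than control and negative means less.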 Conditions: MN-1 motor neuron cells, stronger effect = higher value.
Assay [14] in a line: suppressors of polyglutamine aggregation in yeast, 75Q-TubH (AID 1616). Conditions: S. cerevisiae 75Q-TubH polyglutamine aggregation suppression; stronger effect = higher value.
The nature of assay [15]: viability rescue of complex I mutant cybrids, primary screen, cell-based, galactose medium, ATP luminescence (AID 1645843;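 active means z-score of at least 1.8 in each of two replicates, scored against plate mean and spread of sample wells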;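 further: positive z means more ATP and so rescue of galactose-driven cybrid death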). The following applies: complex I mutant cybrid cells, 72 h, stronger effect = higher value.
[16] abbreviates: stronger effect = lower value, cell number ratio, induced over uninduced.
The mark [17] stands for this setting: measured here: relative caspase fold change +Dox/-Dox.
Setting [18] is: measured here: total cells with miR-34 induction, stronger effect = lower value.
[19] abbreviates: measured here: total cells without miR-34 induction.
Where [20] appears, read: MELAS cybrid survival, CellTiter-Glo 48 h, stronger effect = higher value.
The mark [21] stands for this setting: Rieske KO mouse fibroblast survival, CellTiter-Glo 72 h.

Several values for one entry are separate records, joined by “and”; a condition that tells them apart may be missing. Equal values may be shown once. Records with an inconclusive call do not appear. For some assays here: Measured potencies and affinities stand elsewhere. Activity calls are given as the source filed them.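 How the source made its calls, unless noted: active means at least 20% inhibition of 6-phosphogluconate dehydrogenase activity; inactive means the rest.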

Mitogen-activated protein kinase 7 (Homo sapiens), sequence (Q13164 whole entry, looked up, the tested form may be a part): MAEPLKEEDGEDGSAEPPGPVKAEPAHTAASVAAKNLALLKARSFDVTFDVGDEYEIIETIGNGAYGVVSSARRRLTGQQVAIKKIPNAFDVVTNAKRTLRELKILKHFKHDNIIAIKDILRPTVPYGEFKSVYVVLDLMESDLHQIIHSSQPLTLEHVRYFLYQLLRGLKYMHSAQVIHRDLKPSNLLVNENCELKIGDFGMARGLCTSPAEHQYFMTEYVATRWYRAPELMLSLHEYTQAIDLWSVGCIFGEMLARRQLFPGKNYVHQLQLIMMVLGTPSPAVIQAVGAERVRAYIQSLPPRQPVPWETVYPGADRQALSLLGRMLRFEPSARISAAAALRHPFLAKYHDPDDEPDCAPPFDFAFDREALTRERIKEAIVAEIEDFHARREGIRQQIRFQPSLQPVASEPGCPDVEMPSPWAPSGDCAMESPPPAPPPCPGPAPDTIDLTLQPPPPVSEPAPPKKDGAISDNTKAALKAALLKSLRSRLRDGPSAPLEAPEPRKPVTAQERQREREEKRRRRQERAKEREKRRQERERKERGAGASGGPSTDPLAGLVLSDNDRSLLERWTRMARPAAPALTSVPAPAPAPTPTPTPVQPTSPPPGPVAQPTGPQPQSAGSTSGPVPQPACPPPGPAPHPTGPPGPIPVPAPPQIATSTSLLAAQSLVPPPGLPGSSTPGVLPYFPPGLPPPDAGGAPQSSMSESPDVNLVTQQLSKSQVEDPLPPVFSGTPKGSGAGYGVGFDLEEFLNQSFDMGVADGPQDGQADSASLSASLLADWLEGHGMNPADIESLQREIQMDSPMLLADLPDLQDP
6-phosphogluconate dehydrogenase, decarboxylating (Homo sapiens), sequence (P52209 whole entry, looked up): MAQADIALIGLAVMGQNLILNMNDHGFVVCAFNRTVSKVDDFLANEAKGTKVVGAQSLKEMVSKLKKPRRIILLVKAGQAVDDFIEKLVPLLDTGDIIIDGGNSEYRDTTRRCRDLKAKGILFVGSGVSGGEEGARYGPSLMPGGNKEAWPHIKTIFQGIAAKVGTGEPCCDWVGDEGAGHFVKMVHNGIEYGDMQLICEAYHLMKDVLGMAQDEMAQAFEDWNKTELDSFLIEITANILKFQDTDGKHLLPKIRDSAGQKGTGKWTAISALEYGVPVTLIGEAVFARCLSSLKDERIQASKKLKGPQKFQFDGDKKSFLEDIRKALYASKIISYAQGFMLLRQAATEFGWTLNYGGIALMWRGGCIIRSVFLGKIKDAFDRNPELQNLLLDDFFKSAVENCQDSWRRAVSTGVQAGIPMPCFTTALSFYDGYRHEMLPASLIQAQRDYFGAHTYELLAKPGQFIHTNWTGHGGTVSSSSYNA
NAD(+) hydrolase SARM1 (Homo sapiens), sequence (Q6SZW1 whole entry, looked up, the tested form may be a part): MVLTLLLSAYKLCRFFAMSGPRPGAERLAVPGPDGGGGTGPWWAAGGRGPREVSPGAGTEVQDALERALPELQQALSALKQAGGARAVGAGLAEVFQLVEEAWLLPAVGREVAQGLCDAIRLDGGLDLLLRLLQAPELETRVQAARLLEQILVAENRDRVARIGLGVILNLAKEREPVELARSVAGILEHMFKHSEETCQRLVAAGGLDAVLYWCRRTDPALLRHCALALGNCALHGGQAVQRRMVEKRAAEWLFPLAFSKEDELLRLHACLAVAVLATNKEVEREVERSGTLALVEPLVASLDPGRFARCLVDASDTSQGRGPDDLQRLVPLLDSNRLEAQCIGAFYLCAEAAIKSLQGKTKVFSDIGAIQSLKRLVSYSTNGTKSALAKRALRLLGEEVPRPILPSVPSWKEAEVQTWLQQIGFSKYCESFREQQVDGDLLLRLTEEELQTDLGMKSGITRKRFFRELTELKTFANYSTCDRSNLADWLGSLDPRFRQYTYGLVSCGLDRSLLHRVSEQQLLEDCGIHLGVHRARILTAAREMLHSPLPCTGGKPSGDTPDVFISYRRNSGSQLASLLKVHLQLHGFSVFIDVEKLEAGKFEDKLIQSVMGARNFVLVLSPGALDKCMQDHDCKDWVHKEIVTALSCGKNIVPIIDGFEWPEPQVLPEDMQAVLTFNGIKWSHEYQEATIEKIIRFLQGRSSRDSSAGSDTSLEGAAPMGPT

Broadly, the viability is a read-out of living cells in per cent, often relative to untreated cells. Broadly, the inhibition is the drop in the measured response relative to a control, in per cent. Take `C[C@H](CCC(=O)O)[C@H]1CC[C@H]2[C@@H]3[C@H](O)C[C@@H]4C[C@H](O)CC[C@]4(C)[C@H]3CC[C@]12C`: the parasite load remaining in assay [1] was 42% (inactive) and 91.9% (inactive). For the same molecule, the viability in assay [1] is 46.4% and 85.3%. Moreover, in assay [2], the inhibition is -1.04% (inactive). In addition, in assay [3], the molecule was called inactive. Further, the fold change was 0.917 (inactive) in assay [4] (setting [16]) and 1.03 in assay [4] (setting [17]). In addition, the figures for the cell count in assay [4] (setting [18]) and in [4] (setting [19]) were 9290 and 10100, respectively. Further, the z-score in assay [5] (setting [20]) was 0.377 (inactive); in assay [5] (setting [21]), -0.0721. For the same molecule, in [6], the remaining NAD is 10 nM (inactive). The luciferase signal in [7] is 112 AU (inactive).

For the molecule `C[C@@]12C[C@@]3(O)O[C@@H](O1)[C@]1(COC(=O)c4ccccc4)[C@H]3C[C@@]12O[C@@H]1O[C@H](CO)[C@@H](O)[C@H](O)[C@H]1O`, the inhibition in assay [2] is -7.19% (inactive). In addition, the call in assay [3] was inactive. Moreover, the luciferase signal in assay [7] was 60 AU (inactive).

`CC(C)(S)[C@@H](N)C(=O)O`: in [2], the inhibition is 5.83% (inactive). The molecule was classed as inactive in assay [3]. The remaining NAD in assay [6] was 10 nM (inactive). For the same molecule, in [7], the luciferase signal was 48 AU (inactive).

Consider `CC1(C)[C@@H](O)CC[C@]2(C)[C@H]3C(=O)C=C4[C@@H]5C[C@@](C)(C(=O)O)CC[C@]5(C)CC[C@@]4(C)[C@]3(C)CC[C@@H]12`, for which, in [2], the inhibition is 6.1% (inactive). For the same molecule, in assay [3], the result was inactive. For the same molecule, in [6], the remaining NAD was 10 nM (inactive). The luciferase signal in assay [7] was 56 AU (inactive).

For the molecule `COc1ccc(CCC(=O)c2c(O)cc(O[C@@H]3O[C@H](CO)[C@@H](O)[C@H](O)[C@H]3O[C@@H]3O[C@@H](C)[C@H](O)[C@@H](O)[C@H]3O)cc2O)cc1O`, the inhibition in assay [2] is -14.9% (inactive). Besides, the outcome in assay [3] was inactive. Further, in assay [7], the luciferase signal was 36 AU (inactive).

Turning to `COC1=C(OC)C(=O)C(C/C=C(\C)CC/C=C(\C)CC/C=C(\C)CC/C=C(\C)CC/C=C(\C)CC/C=C(\C)CC/C=C(\C)CC/C=C(\C)CC/C=C(\C)CCC=C(C)C)=C(C)C1=O`, the inhibition in assay [2] was -47.9% (inactive). The molecule was called inactive in [3].

As for `O=C(O)C1=CCNCC1`, the results for the inhibition in assay [8] and in assay [2] were 3.63% and 13% (inactive), respectively. The score in assay [9] amounted to 1.62. Also, the rescue above control in assay [10] was -1.41. In addition, the cytochrome c release ratio in assay [11] was determined as 1.01. In [12], this molecule registered an inhibition of aggregation of 45.5%. Further, in assay [13], the glutamate uptake change is 8.29%. In assay [14], this molecule returned an aggregation suppression score of 1.29. The fold change in [4] (setting [16]) was 1 (inactive) and 0.973 (inactive); in assay [4] (setting [17]), 1.35 and 1.1. Besides, the cell count was 9950 and 8720 in assay [4] (setting [18]); 9930 and 8960 in assay [4] (setting [19]). In addition, in assay [15], the z-score was 0.645 (inactive) and -0.22 (inactive).

Consider `CC1(C)[C@@H](O[C@H]2O[C@H](C(=O)O)[C@@H](O)[C@H](O)[C@H]2O[C@@H]2O[C@H](C(=O)O)[C@@H](O)[C@H](O)[C@H]2O)CC[C@]2(C)[C@H]3C(=O)C=C4[C@@H]5C[C@@](C)(C(=O)O)CC[C@]5(C)CC[C@@]4(C)[C@]3(C)CC[C@@H]12`, for which the inhibition in assay [2] was 11% (inactive). For the same molecule, the molecule was classed as inactive in assay [3].

`COc1cc2c(c(OC)c1OC)-c1ccc(OC)c(=O)cc1C(NC(C)=O)CC2` (stereo not given): the inhibition in [2] was -26.1% (inactive). Moreover, the fold change was 0.969 (inactive) in assay [4] (setting [16]) and 1.26 in assay [4] (setting [17]). For the same molecule, the cell count in assay [4] (setting [18]) came to 1510; in assay [4] (setting [19]), 1550. In assay [15], the z-score is -0.44 (inactive).

Take `CCC[C@@H]1C[C@@H](C(=O)N[C@@H]([C@H]2O[C@H](SC)[C@H](O)[C@@H](O)[C@H]2O)[C@H](C)Cl)N(C)C1`: the parasite load remaining in assay [1] was 69.6% (inactive) and 41% (inactive). Besides, in assay [1], the viability was 232% and 102%. Also, in assay [2], the inhibition is 8.56% (inactive). Further, the fold change in assay [4] (setting [16]) is 0.93 (inactive) and 0.912 (inactive); in assay [4] (setting [17]) it was 1.22 and 1. Moreover, the cell count in assay [4] (setting [18]) was 9830 and 9930; in assay [4] (setting [19]) it was 10600 and 10900. The z-score in assay [5] (setting [20]) is -0.831 (inactive) and -0.519 (inactive); in assay [5] (setting [21]), -0.0935 and -0.00307; in assay [15], -0.225 (inactive) and 0.615 (inactive). Besides, the remaining NAD in [6] is 10 nM (inactive). For the same molecule, the luciferase signal in assay [7] is 136 AU (inactive).

For `C=C1C(=O)O[C@H]2[C@H]1CC/C(C)=C/CC[C@@]1(C)O[C@@H]21`, the inhibition in assay [2] is 4.61% (inactive). Further, the results for the fold change in [4] (setting [16]) and in [4] (setting [17]) were 0.99 (inactive) and 0.618, respectively. For the same molecule, the cell count amounted to 8550 in assay [4] (setting [18]) and 8630 in assay [4] (setting [19]). Further, the z-score in assay [15] is 1.27 (inactive).

For the molecule `CCC[C@@H]1C[C@@H](C(=O)N[C@@H]([C@H]2O[C@H](SC)[C@H](O)[C@@H](O)[C@H]2O)[C@@H](C)O)N(C)C1`, the parasite load remaining in [1] is 63.5% (inactive). Besides, the viability in assay [1] is 128%. Further, the inhibition in [2] was -15.1% (inactive). For the same molecule, the call in assay [3] was inactive. The fold change in [4] (setting [16]) was 0.837 (inactive); in [4] (setting [17]), 1.35. Besides, the cell count worked out at 8810 in assay [4] (setting [18]) and 10500 in assay [4] (setting [19]). Moreover, the z-score in assay [5] (setting [20]) is 0.52 (inactive) and 0.4 (inactive); in assay [5] (setting [21]), -0.069 and -0.671; in [15] it was -0.14 (inactive). The remaining NAD in assay [6] was 10 nM (inactive). The luciferase signal in assay [7] is 64 AU (inactive).

The values above are taken from PubChem BioAssay.
